Assay [1] can be described thus: NCI Yeast Anticancer Drug Screen. Data for the rad50 strain (AID 155).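 Further: 0% = growth of vehicle-only cultures of the same strain.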 The conditions noted are these: S. cerevisiae rad50 strain growth inhibition, hits give high values. In outline:
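Readout: growth inhibition relative to vehicle-treated cultures. Compound exposure was carried out in a genetically defined yeast strain deficient in DNA damage repair.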

Assay [2] is described as follows: NCI Yeast Anticancer Drug Screen. Data for the mec2-1 strain (AID 157). Particulars: S. cerevisiae mec2-1 strain, hits give high values. In outline: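 Readout is yeast growth inhibition, normalised to vehicle-treated controls, in the mec2-1 strain exposed to compound.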
Assay [3] is described as follows: NCI Yeast Anticancer Drug Screen. Data for the sgs1 mgt1 strain (AID 161).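 Further: 0% = growth of cultures given vehicle only.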 Particulars: S. cerevisiae sgs1 mgt1 strain, hits give high values. In outline:
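Percent growth inhibition was derived by comparing compound-exposed mutant yeast with vehicle-exposed cultures. The strain carries alterations in DNA damage repair.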

Assay [4] can be described thus: NCI Yeast Anticancer Drug Screen. Data for the cln2 rad14 strain (AID 165).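 Further: 0% = growth equal to vehicle treated cultures.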 The conditions noted are these: S. cerevisiae cln2 rad14 strain, hits give high values. In outline:
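Relative to vehicle controls, growth inhibition of compound-treated cln2 rad14 yeast was recorded.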

Assay [5] can be described thus: NCI Yeast Anticancer Drug Screen. Data for the bub3 strain (AID 167). The conditions noted are these: S. cerevisiae bub3 mutant strain, hits give high values. Summed up:
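Readout: yeast growth inhibition, expressed relative to vehicle-only wells. The test organism is a mutant strain from a panel with lesions in DNA repair or checkpoint genes.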

Assay [6] is described as follows: NCI Yeast Anticancer Drug Screen. Data for the mlh1 rad18 strain (AID 175). The conditions noted are these: S. cerevisiae mlh1 rad18 strain growth inhibition, hits give high values. Summed up:
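Test agents were incubated with a yeast strain of defined genotype (DNA damage repair defect). Inhibition of growth was derived by comparison with vehicle-exposed cultures.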

Where [7] appears, read: at 5.0 µM (retest, dose inferred, filed as 0.5).
[8] abbreviates: at 50.0 µM (retest, dose inferred, filed as 5.0).

Nine compounds from PubChem BioAssay (NCI) can be followed below.

“And” between values parts separate entries of the source, which are not always exact repeats. Equal values may be shown once. The panel holds about 79,000 compounds, 15% with a hit somewhere; the sample as a whole holds those more often. Values without a mark were called inactive. The source made the active and inactive calls. No stated cut-off is given here; in the data, active means growth inhibition above about 70%; inactive means the rest.

`O=S(=O)(c1ccccc1)N1C2C3CCC(CC3)C21` (configuration not stated): the growth inhibition is -1% in assay [1] (setting [7]); -4% in assay [1] (setting [8]); 1.2% in assay [1] (at 50.0 µM); -11% in assay [2] (setting [7]); -16% in assay [2] (setting [8]); 2.75% in assay [2] (at 50.0 µM). In addition, the growth inhibition was -3% in assay [3] (setting [7]); -32% in assay [3] (setting [8]); 23% in assay [3] (at 50.0 µM); -1% in assay [4] (setting [7]); 3% in assay [4] (setting [8]); 7.65% in assay [4] (at 50.0 µM). Also, the growth inhibition in assay [5] (setting [7]) is 14%; in assay [5] (setting [8]), 96% (active); in assay [5] (at 50.0 µM), 76.6% (active); in assay [6] (setting [7]) it was -13%; in assay [6] (setting [8]), -5%; in assay [6] (at 50.0 µM), 1.5%.

`CN(CCO)CCO`: the growth inhibition in assay [1] (setting [7]) was 18%; in assay [1] (setting [8]), 86% (active); in assay [1] (at 50.0 µM), 6.55% and -12.4%; in assay [2] (setting [7]), 3%; in assay [2] (setting [8]) it was 26%; in assay [2] (at 50.0 µM), 7.5% and 36.6%. Also, the growth inhibition in assay [3] (setting [7]) was 5%; in assay [3] (setting [8]), 43%; in assay [3] (at 50.0 µM) it was -0.35% and 15.9%; in assay [4] (setting [7]) it was 1%; in assay [4] (setting [8]), 21%; in assay [4] (at 50.0 µM), -8.05% and 58.9%. In addition, the growth inhibition in assay [5] (setting [7]) was 1%; in assay [5] (setting [8]), 6%; in assay [5] (at 50.0 µM) it was -9.75% and 30.8%; in assay [6] (setting [7]) it was 10%; in assay [6] (setting [8]) it was 38%; in assay [6] (at 50.0 µM), -11.8% and 21.9%.

On to `COc1ccc2c(c1O)C13CCN(C)C(C2)C12C=CC(=O)C3c1c(O)ccc(O)c12` (configuration not stated), for which the growth inhibition in assay [1] (setting [7]) is -2%; in assay [1] (setting [8]) it was 59%; in assay [1] (at 50.0 µM), 76.7% (active); in assay [2] (setting [7]), 13%; in assay [2] (setting [8]), 66%; in assay [2] (at 50.0 µM), 66.5%. Also, the growth inhibition in assay [3] (setting [7]) is 17%; in assay [3] (setting [8]), 77% (active); in assay [3] (at 50.0 µM), 89.3% (active); in assay [4] (setting [7]), -2%; in assay [4] (setting [8]), 41%; in assay [4] (at 50.0 µM) it was 72.5% (active). Besides, the growth inhibition in assay [5] (setting [7]) is -8%; in assay [5] (setting [8]), 55%; in assay [5] (at 50.0 µM), 48.7%; in assay [6] (setting [7]) it was 17%; in assay [6] (setting [8]), 88% (active); in assay [6] (at 50.0 µM) it was 84.5% (active).

For the compound `C/C(=N\Nc1ccccn1)C1CC[N-]C2C(O)CCCC12.C/C(=N\Nc1ccccn1)C1CC[N-]C2C(O)CCCC12.[Cu+2]` (configuration not stated), the growth inhibition was 98% (active) in assay [1] (setting [7]); 98% (active) in assay [1] (setting [8]); 99% (active) in assay [1] (at 50.0 µM); 99% (active) in assay [2] (setting [7]); 99% (active) in assay [2] (setting [8]); 99.5% (active) in assay [2] (at 50.0 µM). The growth inhibition was 98% (active) in assay [3] (setting [7]); 99% (active) in assay [3] (setting [8]); 99.4% (active) in assay [3] (at 50.0 µM); 98% (active) in assay [4] (setting [7]); 97% (active) in assay [4] (setting [8]); 98.9% (active) in assay [4] (at 50.0 µM). For the same compound, the growth inhibition in assay [5] (setting [7]) is 99% (active); in assay [5] (setting [8]) it was 98% (active); in assay [5] (at 50.0 µM), 99% (active); in assay [6] (setting [7]) it was 99% (active); in assay [6] (setting [8]), 98% (active); in assay [6] (at 50.0 µM), 99.3% (active).

Regarding `NP(N)(=O)Nc1ccccc1`, the growth inhibition in assay [1] (setting [7]) was -1%; in assay [1] (setting [8]), -2%; in assay [1] (at 50.0 µM), 7.75%; in assay [2] (setting [7]) it was 2%; in assay [2] (setting [8]) it was -2%; in assay [2] (at 50.0 µM), -22.4%. In addition, the growth inhibition in assay [3] (setting [7]) was -1%; in assay [3] (setting [8]), -1%; in assay [3] (at 50.0 µM), -23.9%; in assay [4] (setting [7]), 0%; in assay [4] (setting [8]), -2%; in assay [4] (at 50.0 µM) it was 66.7%. In addition, the growth inhibition in assay [5] (setting [7]) was 2%; in assay [5] (setting [8]), -6%; in assay [5] (at 50.0 µM), -8%; in assay [6] (setting [7]) it was -2%; in assay [6] (setting [8]), 0%; in assay [6] (at 50.0 µM) it was 3.6%.

As to `[Br][Ni][Br].c1ccc(CN2CCN(Cc3ccccc3)CCN(Cc3ccccc3)CCN(Cc3ccccc3)CC2)cc1`, the growth inhibition in assay [1] (setting [7]) was 0%; in assay [1] (setting [8]) it was 82% (active); in assay [1] (at 50.0 µM), 96.7% (active); in assay [2] (setting [7]), 0%; in assay [2] (setting [8]) it was 62%; in assay [2] (at 50.0 µM) it was 98.3% (active). For the same compound, the growth inhibition was -2% in assay [3] (setting [7]); 65% in assay [3] (setting [8]); 97.6% (active) in assay [3] (at 50.0 µM); -2% in assay [4] (setting [7]); 78% (active) in assay [4] (setting [8]); 98.2% (active) in assay [4] (at 50.0 µM). Further, the growth inhibition is 3% in assay [5] (setting [7]); 92% (active) in assay [5] (setting [8]); 98.5% (active) in assay [5] (at 50.0 µM); 3% in assay [6] (setting [7]); 92% (active) in assay [6] (setting [8]); 98.2% (active) in assay [6] (at 50.0 µM).

Take `CCN1CCC(O)(c2ccc(Cl)c(Cl)c2)C(C(=O)c2ccc(Cl)c(Cl)c2)C1` (configuration not stated): the growth inhibition in assay [1] (setting [7]) was 75% (active); in assay [1] (setting [8]), 99% (active); in assay [1] (at 50.0 µM), 99.7% (active); in assay [2] (setting [7]), 57%; in assay [2] (setting [8]) it was 100% (active); in assay [2] (at 50.0 µM), 99.6% (active). For the same compound, the growth inhibition in assay [3] (setting [7]) is 78% (active); in assay [3] (setting [8]), 99% (active); in assay [3] (at 50.0 µM), 99.7% (active); in assay [4] (setting [7]) it was 60%; in assay [4] (setting [8]), 99% (active); in assay [4] (at 50.0 µM), 98.9% (active). In addition, the growth inhibition in assay [5] (setting [7]) is 71% (active); in assay [5] (setting [8]), 98% (active); in assay [5] (at 50.0 µM), 98.8% (active); in assay [6] (setting [7]), 54%; in assay [6] (setting [8]), 99% (active); in assay [6] (at 50.0 µM), 99.6% (active).

As to `N#Cc1ccccc1C(Cl)(Cl)Cl`, the growth inhibition in assay [1] (setting [7]) is 3%; in assay [1] (setting [8]), -6%; in assay [1] (at 50.0 µM), -5.55%; in assay [2] (setting [7]), 6%; in assay [2] (setting [8]) it was 12%; in assay [2] (at 50.0 µM) it was -21.9%. Besides, the growth inhibition in assay [3] (setting [7]) is -8%; in assay [3] (setting [8]), 3%; in assay [3] (at 50.0 µM) it was -7.1%; in assay [4] (setting [7]), 38%; in assay [4] (setting [8]), 18%; in assay [4] (at 50.0 µM) it was 27.1%. Also, the growth inhibition in assay [5] (setting [7]) was 26%; in assay [5] (setting [8]), 13%; in assay [5] (at 50.0 µM), 16.4%; in assay [6] (setting [7]), 9%; in assay [6] (setting [8]), 28%; in assay [6] (at 50.0 µM) it was -0.3%.

For the compound `CCNc1ncc2ccccc2c1-c1ccc(N2CCN(CCCl)CC2)cc1`, the growth inhibition was 15% in assay [1] (setting [7]); 93% (active) in assay [1] (setting [8]); 97.8% (active) in assay [1] (at 50.0 µM); 13% in assay [2] (setting [7]); 89% (active) in assay [2] (setting [8]); 74% (active) in assay [2] (at 50.0 µM). Besides, the growth inhibition in assay [3] (setting [7]) is 11%; in assay [3] (setting [8]), 97% (active); in assay [3] (at 50.0 µM), 98.7% (active); in assay [4] (setting [7]), 2%; in assay [4] (setting [8]) it was 90% (active); in assay [4] (at 50.0 µM), 93.5% (active). For the same compound, the growth inhibition in assay [5] (setting [7]) is 13%; in assay [5] (setting [8]), 95% (active); in assay [5] (at 50.0 µM) it was 97.2% (active); in assay [6] (setting [7]) it was 8%; in assay [6] (setting [8]), 97% (active); in assay [6] (at 50.0 µM) it was 98% (active).
